This is an account of results in PubChem BioAssay AID686978 (National Center for Advancing Translational Sciences (NCATS), 2013).

Screen size: about 420,000 compounds; about 64,000 (15%) were called active. Not shown: some 27% with an inconclusive outcome. The list is a sample of the results. Values without a mark were called inactive. Calls come from the whole dose curve; as a rule, active = well fitted inhibition curve with a large enough effect; inconclusive = small, poorly fitted or top-dose-only effect; inactive = flat fitted curve, though single readings scatter.
% is set by controls: 0 for no effect and ±100 for the full control effect; potency is the fitted concentration of half-maximal effect.

The nature of this assay: qHTS for Inhibitors of human tyrosyl-DNA phosphodiesterase 1 (TDP1): qHTS in cells in absence of CPT. Note: nearly all actives have a fitted effect of over 55% in size. The settings on record: DT40 Tdp1-/- hTDP1 cells, no CPT, ATP luminescence, 48 h; activity change, negative = growth inhibition: at 46.2 µM (top of the series). In a few lines: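 No-CPT arm: Tdp1-/-;hTDP1 DT40 cells (400/well) plus compounds, incubated ≥48 hr at 37 °C. Readout CellTiter-Glo luminescence.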
In general terms: In qHTS, concentration-response curves come from the screen itself.
On to `COc1cccc(NC(C)=[N+](C)CCNS(=O)(=O)c2ccc(Cl)cc2)c1`, for which the “activity change, negative = growth inhibition” value was -23.4%. In the case of `Cc1ccc(NC(=O)C2CCC(C(C)(C)C)CC2)cc1S(=O)(=O)N1CCOCC1` (stereo unspecified), the Potency was 20.6 µM (active). As to `CC(NC(=O)CC1SC(N)=NC1=O)c1ccccc1` (stereo unspecified), the “activity change, negative = growth inhibition” value is 22.5%. Take `Cc1ccc(OCCOc2cccc(/C=N/NC(N)=O)c2)cc1`: the “activity change, negative = growth inhibition” value is 9.86%. In the case of `O=C(CSc1ccc([N+](=O)[O-])cn1)Nc1ccc(N2CCOCC2)c(Cl)c1`, the “activity change, negative = growth inhibition” value was -0.829%. Regarding `O=C(Nc1ccccc1)O/N=C1/CCCc2occc21`, the “activity change, negative = growth inhibition” value is -5.58%. On to `COCCC(=O)Nc1ccc2c(c1)CN(C(=O)CCOC)CC2`, for which the “activity change, negative = growth inhibition” value was -6.12%. As for `CCOC(=O)CSC1=N/C(=C/c2ccc(-n3cncn3)cc2)C(=O)N1C(C)=O`, the Potency is 11.6 µM (active).

As to `CC1CN(CC(=O)NC(C)c2ccccc2)CC(C)O1` (stereo unspecified), the “activity change, negative = growth inhibition” value is 3.41%.

Take `CN=C1SC(CC(=O)Nc2ccc(C(=O)O)cc2)C(=O)N1C` (stereo unspecified): the Potency result was “inactive”. For `CC(C)c1cc(NCc2ccccn2)n2c(nc3ccccc32)c1C#N`, the Potency was 11.6 µM (active). As for `CCOC(=O)N1CCc2c(sc3c2C(=O)NC(c2ccccc2F)N3)C1` (stereo unspecified), the Potency is 16.4 µM (active). As for `Cc1ccc(S(=O)(=O)N(C)C)cc1NC(=O)COC(=O)c1c(C)noc1C`, the “activity change, negative = growth inhibition” value was -6.14%. Turning to `Cc1ccc(CC2C(=O)N(c3ccc(F)cc3)C(=O)C2C)cc1` (stereo unspecified), the “activity change, negative = growth inhibition” value is -5.78%.

`CCC(c1nnnn1Cc1ccco1)N(CCc1ccccc1)Cc1cc2cccc(C)c2[nH]c1=O` (stereo unspecified): the Potency is 29.1 µM (active). As for `CC(C)(C)n1nc2c(c1NC(=O)c1cc3ccccc3o1)CSC2`, the “activity change, negative = growth inhibition” value is -14.3%. On the same count and under the same terms, to `CN1c2ccc([N+](=O)[O-])cc2C(C)(C)C12C=Cc1cc(C(=O)O)ccc1O2` (stereo unspecified) belongs 13.4%. Regarding `O=C(COc1ccc2c(C(F)(F)F)cc(=O)oc2c1)Nc1ccc2c(c1)OCCO2`, the “activity change, negative = growth inhibition” value was -5.56%. On the same count and under the same terms, the same measure for `O=C(O)c1cccc(N2C(=O)Nc3ccccc3N2O)c1`: 0.678%. For `Cc1cc2nnc(SCC(=O)N3CCN(c4ccccc4)CC3)n2c(N)n1`, the “activity change, negative = growth inhibition” value is -5.96%. With `CCCc1ccc(OCCNC(=O)c2ccco2)cc1`, the “activity change, negative = growth inhibition” value was -25.9%. Take `CCCCC(=O)Nc1ccc2c(c1)OCCO2`: the “activity change, negative = growth inhibition” value was -9.43%.

Regarding `CN(C)Cc1ccccc1C1(O)c2ccccc2CSc2ccccc21` (stereo unspecified), the Potency was 23.1 µM (active). Same read-out and setting: to `COCCn1c(SCC(=O)Nc2cc(OC)ccc2OC)nc2c(c1=O)SC(C)C2` (stereo unspecified) belongs 13 µM (active); to `Cc1ccc(CCn2c3c(c4ccccc42)CN(C)CC3)cn1`, “inactive”.

For the molecule `COc1cccc(CNC(=O)c2n[nH]c3ccccc23)c1`, the Potency was 16.4 µM (active). As for `Cc1ccc(S(=O)(=O)N2CCOCC2)cc1C(=O)OC1CCCCC1=O` (stereo unspecified), the “activity change, negative = growth inhibition” value is -18.6%. For the molecule `CSc1ccc(CCNC(=O)CS(=O)(=O)Cc2nc(-c3ccccc3F)oc2C)cc1`, the “activity change, negative = growth inhibition” value is -25.8%. As to `CN1C(=O)/C(=C/c2ccco2)SC1=Nc1cccc(C(=O)O)c1`, the “activity change, negative = growth inhibition” value is -0.247%. The same measure, in the same setting: the same measure for `O=C(Nc1c(Br)cc2c(c1Br)Cc1ccccc1-2)C(F)(F)F`: -20.8%; for `O=C(c1ccncc1)N1CCN(S(=O)(=O)c2cc(C(F)(F)F)cc(C(F)(F)F)c2)CC1`: -29.7%; for `COc1ccc(NC(=O)C2(C)Cc3c(-c4ccc(C(N)=O)cc4)ccnc3O2)cc1` (stereo unspecified): -13.6%.

`O=C(c1snnc1-c1ccccc1)N1CCOCC1`: the “activity change, negative = growth inhibition” value was 7.46%. In the case of `CN1CCN(CCNC(=O)Nc2ccc([N+](=O)[O-])cc2)CC1`, the “activity change, negative = growth inhibition” value was -27.3%. For the molecule `Cc1ccnc(N2CCC(C(=O)NC3CCCCCC3)CC2)n1`, the “activity change, negative = growth inhibition” value was -5.99%. On to `CCc1nnc(NS(=O)(=O)c2ccc(NC(=O)c3cccc(OC(F)(F)C(F)F)c3)cc2)s1`, for which the “activity change, negative = growth inhibition” value is -8.34%. With `COc1ccc(N2CCN(Cc3nnc(-c4ccccc4)o3)CC2)cc1`, the “activity change, negative = growth inhibition” value is 3.5%. Turning to `CCOC(=O)c1cnc2[nH]c3ccccc3n2c1=O`, the “activity change, negative = growth inhibition” value was -6.89%. Take `Clc1cc(-c2ccc(/C=N/n3cnnc3)o2)ccc1Br`: the “activity change, negative = growth inhibition” value is -18.8%. For the molecule `Cc1cc([N+](=O)[O-])nn1Cc1ccc(F)cc1`, the “activity change, negative = growth inhibition” value was -28%. Still for that read-out and setting: to `COc1cc(NS(=O)(=O)c2ccc(NC(=O)CN3C(=O)c4ccccc4C3=O)cc2)ncn1` belongs 0.218%. As for `Cc1cn([C@H]2C[C@H](O)[C@@H](CNC(=O)[C@H](N)Cc3cccnc3)O2)c(=O)[nH]c1=O`, the “activity change, negative = growth inhibition” value is 2.17%.

Consider `Cc1nnc(SCC(=O)N(C(C)C)C(C)C)nc1C`, for which the “activity change, negative = growth inhibition” value is 2.84%. Turning to `COc1ccc(C2N=C(N)N=C(N)N2c2ccccc2)cc1OC` (stereo unspecified), the “activity change, negative = growth inhibition” value is -13.4%.

For `COc1ccc(NC(=O)Nc2ccc3c(c2)C(=O)N([C@H](C)CO)C[C@H](C)[C@@H](CN(C)C(=O)Nc2ccc4c(c2)OCO4)O3)cc1`, the “activity change, negative = growth inhibition” value was -10%. For the molecule `COc1ccc(-c2[nH]nc(-c3ccccc3)c2-c2nc3ccccc3[nH]2)cc1`, the “activity change, negative = growth inhibition” value was -7.56%. As for `FC(F)(F)c1cc(-c2ccco2)nc(N2CCOCC2)n1`, the “activity change, negative = growth inhibition” value is -20.7%. For `CCCCC(=O)N1CC2(C)CN(C(=O)CCCC)CC(C)(C1)C2=O`, the “activity change, negative = growth inhibition” value is -2.18%. `COc1cc(OC)c(NS(=O)(=O)c2cn(C)cn2)cc1Cl`: the “activity change, negative = growth inhibition” value is 8.31%. Consider `Cc1ccccc1N1CCN(C2CCCN(C(=O)c3ocnc3C)C2)CC1` (stereo unspecified), for which the “activity change, negative = growth inhibition” value was -25.4%. `Cn1c(=O)[nH]c(=O)c2c1nc(Br)n2CCCCSc1nc2ccccc2o1`: the Potency is 18.4 µM (active).
